Screening results from PubChem BioAssay.
NPC1 promoter act: qHTS Assay for NPC1 Promoter Activators; Huh7 NPC1 promoter luciferase reporter, 24 h; Potency, µM (series often up to 9.22 µM), for inactives: top-dose activation, most hits filed as activators; 2.4% of 320,000 active; note: % of control where 0% means no effect; nearly all actives have a fitted effect of over 60% in size
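Luciferase expression driven by the NPC1 promoter was measured in stably transfected Huh7 cells after a 24 h compound incubation, using a luciferase reagent and a luminescence read.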
Rab9 promoter act: qHTS Assay for Rab9 Promoter Activators | Potency, µM (top dose mostly 9.22 µM), for inactives: at the highest dose activation, negative = inhibition, hits mostly activators | AID 485297, 2010 | Huh7 Rab9 promoter-luciferase reporter, luminescence, 24 h | 2.8% of 320,000 active; note: % of control where 0% means no effect; nearly all actives have a fitted effect of over 60% in size
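Quantitative HTS format; Huh7 Rab9-luciferase reporter cells (1500/well) receive compound 2 h post-plating, incubate 24 h at 37 °C, then get luciferase reagent for 10 min before luminescence reading.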
SMN2 splice up: qHTS Assay for Enhancers of SMN2 Splice Variant Expression. HEK293 SMN2-luciferase splicing reporter, luminescence, 30-36 h. Potency, µM (highest dose often 46.1 µM), without a hit: at the highest dose activity change, positive = activation, actives largely listed as activators. 2.8% of 210,000 active. AID 1458, 2008; note: % of control where 0% means no effect; nearly all actives have a fitted effect of over 55% in size
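qHTS luciferase splicing reporter: luminescence rises when SMN2 exon 7 is included in transfected HEK293 cells. Compound exposure lasted 30-36 h at 37C, with 4.5 mM final sodium butyrate as control, followed by a ONE-Glo read.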
FLuc modulator: qHTS profiling assay for firefly luciferase inhibitor/activator using purifed enzyme and Km concentrations of substrates (counterscreen for miR-21 project) | Luciferin 4-monooxygenase (Photinus pyralis), P08659 | purified FLuc, Km substrates, luminescence inhibition | Potency, µM (doses to about 57.5 µM), for inactives: top-dose activity change, negative = inhibition, most hits filed as inhibitors | 6.9% of 360,000 active | AID 588342, 2011;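 note: plate controls were vehicle for no effect and reference inhibitor for full effect; nearly all actives have a fitted effect of over 55% in size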
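Purified P. pyralis luciferase, 10 nM final, with Km-level 10 uM D-luciferin and 10 uM ATP in 50 mM Tris acetate pH 7.5, 10 mM Mg acetate, 0.01% Tween-20, 0.05% BSA; 6-point qHTS titration about 60 µM downward; luminescence read.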
ELG1 genotox: qHTS screen for small molecules that induce genotoxicity in human embryonic kidney (HEK293T) cells expressing luciferase-tagged ELG1. HEK293T ELG1-luciferase reporter, luminescence, 16 h. Potency, µM (doses to about 46 µM), for inactives: top-dose activity change, positive = activation, actives largely listed as activators. 1.3% of 330,000 active. AID 504466, 2011; note: % of control where 0% means no effect; nearly all actives have a fitted effect of over 60% in size
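Genotoxic stress is detected as increased luminescence from luciferase-tagged ELG1 in HEK293T cells, measured with ONE-Glo after a 16 hr treatment at 37 °C.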
ELG1 repair inh: qHTS screen for small molecules that inhibit ELG1-dependent DNA repair in human embryonic kidney (HEK293T) cells expressing luciferase-tagged ELG1; HEK293T ELG1-luciferase reporter, luminescence, 16 h; DNA damage induced by 5-fluorouridine; Potency, µM (doses to about 46.1 µM), for the others: at the top dose activity change, negative = inhibition, hits mostly inhibitors; 2.3% of 330,000 active; AID 504467, 2011; note: % is set by controls: 0 for no effect and ±100 for the full control effect; nearly all actives have a fitted effect of over 55% in size
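Luminescence from the luciferase reporter, measured 30 min after ONE-Glo reagent at room temperature, was the read-out. Beforehand, 2,000 cells per well were exposed for 16 hr at 37 °C to 5-fluorouridine together with compound or vehicle.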
ELG1 FLuc counter: qHTS screen for small molecules that inhibit ELG1-dependent DNA repair: Hit Confirmation in Cell-Based Luciferin Assay; cell-free firefly luciferase luminescence counter-screen, ViewLux; shares compounds with ELG1 repair inh; Potency, µM (doses to about 46.1 µM), for the others: at the top dose activity change, negative = inhibition, usual class: inhibitors; 3% of 350 active; note: % is set by controls: 0 for no effect and ±100 for the full control effect
ELG1-Luc inh: HTS assay for small molecules that inhibit ELG1-dependent DNA repair in human embryonic kidney (HEK293T) cells expressing luciferase-tagged ELG1: Hit Confirmation; shares compounds with ELG1 repair inh; Potency, µM (titrated, usually from 46.1 µM), inactives show top-dose activity change, negative = inhibition, most hits filed as inhibitors; 68% of 670 active; HEK293T ELG1-luciferase levels, luminescence; cells co-treated with 5-fluorouridine; note: % is set by controls: 0 for no effect and ±100 for the full control effect; nearly all actives have a fitted effect of over 55% in size
Target sequence (Q96QE3 whole entry, looked up): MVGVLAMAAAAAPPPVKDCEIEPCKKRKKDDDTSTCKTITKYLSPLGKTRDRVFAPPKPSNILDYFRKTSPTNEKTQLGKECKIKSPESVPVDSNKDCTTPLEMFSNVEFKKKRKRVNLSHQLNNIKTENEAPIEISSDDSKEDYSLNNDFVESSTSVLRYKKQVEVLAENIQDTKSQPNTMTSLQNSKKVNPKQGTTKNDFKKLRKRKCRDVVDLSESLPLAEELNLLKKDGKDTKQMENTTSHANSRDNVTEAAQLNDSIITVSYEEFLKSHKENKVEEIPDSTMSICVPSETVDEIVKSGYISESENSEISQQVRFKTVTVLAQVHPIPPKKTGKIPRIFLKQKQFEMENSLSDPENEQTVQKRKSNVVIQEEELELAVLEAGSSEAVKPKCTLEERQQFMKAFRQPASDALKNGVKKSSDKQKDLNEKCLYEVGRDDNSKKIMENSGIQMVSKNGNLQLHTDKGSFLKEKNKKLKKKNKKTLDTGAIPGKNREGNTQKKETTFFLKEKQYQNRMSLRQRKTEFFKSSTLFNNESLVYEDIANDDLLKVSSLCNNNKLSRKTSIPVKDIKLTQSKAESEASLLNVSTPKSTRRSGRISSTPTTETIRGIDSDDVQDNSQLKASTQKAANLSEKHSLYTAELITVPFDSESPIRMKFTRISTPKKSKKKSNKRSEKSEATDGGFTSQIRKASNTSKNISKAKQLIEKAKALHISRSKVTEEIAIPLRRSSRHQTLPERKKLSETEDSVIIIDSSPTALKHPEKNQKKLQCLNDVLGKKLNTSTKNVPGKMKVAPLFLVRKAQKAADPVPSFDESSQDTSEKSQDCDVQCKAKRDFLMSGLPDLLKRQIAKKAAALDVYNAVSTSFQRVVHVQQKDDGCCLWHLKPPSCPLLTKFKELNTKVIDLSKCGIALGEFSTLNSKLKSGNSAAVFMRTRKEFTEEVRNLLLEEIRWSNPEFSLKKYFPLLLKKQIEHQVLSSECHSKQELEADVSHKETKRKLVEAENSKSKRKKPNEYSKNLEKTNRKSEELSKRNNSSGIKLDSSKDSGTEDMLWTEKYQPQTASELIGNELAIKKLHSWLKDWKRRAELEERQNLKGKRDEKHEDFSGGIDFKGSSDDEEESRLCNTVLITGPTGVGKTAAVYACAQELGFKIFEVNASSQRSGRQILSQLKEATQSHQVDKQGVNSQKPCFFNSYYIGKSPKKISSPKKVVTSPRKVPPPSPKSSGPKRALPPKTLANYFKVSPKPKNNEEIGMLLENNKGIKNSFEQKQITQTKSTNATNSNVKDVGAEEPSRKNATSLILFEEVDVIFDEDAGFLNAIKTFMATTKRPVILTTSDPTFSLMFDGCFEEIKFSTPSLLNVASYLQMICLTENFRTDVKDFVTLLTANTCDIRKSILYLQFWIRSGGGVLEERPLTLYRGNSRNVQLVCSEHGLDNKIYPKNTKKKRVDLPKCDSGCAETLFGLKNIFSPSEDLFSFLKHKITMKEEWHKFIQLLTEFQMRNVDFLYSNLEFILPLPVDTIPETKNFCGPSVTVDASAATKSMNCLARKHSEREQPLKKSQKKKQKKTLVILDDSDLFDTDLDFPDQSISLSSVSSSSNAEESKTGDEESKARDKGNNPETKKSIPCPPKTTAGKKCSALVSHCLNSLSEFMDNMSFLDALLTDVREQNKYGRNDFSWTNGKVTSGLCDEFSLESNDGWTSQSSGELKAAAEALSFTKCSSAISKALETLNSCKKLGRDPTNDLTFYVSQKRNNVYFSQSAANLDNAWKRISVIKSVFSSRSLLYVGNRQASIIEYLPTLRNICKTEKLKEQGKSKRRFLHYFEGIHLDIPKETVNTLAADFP
ELG1 MMS Luc: MMS-stimulated human ELG1 repair inhibition, confirmed | shares compounds with ELG1 repair inh | HEK293T luciferase-tagged ELG1 level, MMS stimulated | Potency, µM (top dose mostly 46.1 µM), for the others: top-dose activity change, negative = inhibition, actives largely listed as inhibitors | 53% of 670 active | AID 624249; note: % is set by controls: 0 for no effect and ±100 for the full control effect; nearly all actives have a fitted effect of over 60% in size
ELG1 5-FU: qHTS screen for small molecules that inhibit ELG1-dependent DNA repair: Hit Confirmation with 5FU Viability; 670 tested, under 10 active; shares compounds with ELG1 repair inh; cell viability with 5-FU, ELG1-dependent repair; Potency, µM (series often up to 46.1 µM), inactives show at the highest dose activity change, negative = viability loss, actives largely listed as cytotoxic;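 note: ELG1-luc HEK293T cells cotreated with 5-fluorouridine at 10 µM final; viability measured 16 h after compound addition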
ELG1 MMS cell: qHTS screen for small molecules that inhibit ELG1-dependent DNA repair: Hit Confirmation with MMS Viability | Potency, µM (top dose mostly 46.1 µM), without a hit: at the top dose activity change, negative = viability loss, most hits filed as cytotoxic | 33% of 670 active | Cell viability with MMS, ELG1-dependent DNA repair | shares compounds with ELG1 repair inh;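 note: ELG1-luc HEK293T cells co-treated with 10 µM MMS; viability read 16 h after compound addition; % is set by controls: 0 for no effect and ±100 for the full control effect; nearly all actives have a fitted effect of over 60% in size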
ELG1 unstim viab: qHTS screen for small molecules that inhibit ELG1-dependent DNA repair: Hit Confirmation with Unstimulated Viability Assay; cell viability counter-screen, unstimulated, luminescence; 8% of 900 active; Potency, µM (top dose mostly 45.9 µM), for inactives: at the highest dose activity change, negative = loss of viability, most hits filed as cytotoxic; shares compounds with ELG1 repair inh;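 note: compound exposure lasted 16 hours before reading; % is set by controls: 0 for no effect and ±100 for the full control effect; nearly all actives have a fitted effect of over 55% in size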
FLuc biochem: qHTS screen for small molecules that inhibit ELG1-dependent DNA repair: Hit Confirmation in Biochemical Luciferin Assay. purified firefly luciferase, luminescence counter-screen. Potency, µM (top dose mostly 57.5 µM), for inactives: top-dose activity, negative = inhibition, actives largely listed as inhibitors. shares compounds with ELG1 repair inh. AID 624253, 2012. 10% of 350 active; note: % is set by controls: 0 for no effect and ±100 for the full control effect
* marks the source's active call; other numbers are inactive results; ? = inconclusive; / = not tested or not shown; [ ] = remark or other dose. This is a sample that favours compounds with a hit; in the whole collection about 9.2% have one here. Calls come from the whole dose curve; as a rule, active = well fitted curve in the direction sought with a large enough effect; inconclusive = small, poorly fitted or top-dose-only effect, or another doubt; inactive = no such curve, though single readings can be large; an effect the other way counts as inactive or inconclusive. Potency is the fitted concentration of half-maximal effect.

SMILES	NPC1 promoter act	Rab9 promoter act	SMN2 splice up	FLuc modulator	ELG1 genotox	ELG1 repair inh	ELG1-Luc inh	ELG1 MMS Luc	ELG1 5-FU	ELG1 MMS cell	ELG1 unstim viab	others
CCCCCn1c(N)c(-c2nc3ccccc3s2)c2c([N+](=O)[O-])nn(C)c(=O)c21	-6%	-7%	/	-16%	0%	0.73µM*	5µM*	28µM*	?	?	-4%	ELG1 FLuc counter=?;FLuc biochem=-9%
O=c1cc(-c2cc(O)c(O)c(O)c2)oc2cc(O)cc(O)c12	/	/	-7%	/	/	/	/	/	/	/	/
COc1ccc(NC(=O)C2CCN(c3nc(C)nc4c3CCC4)CC2)cc1	-16%	-15%	-56%	21%	-7%	0.73µM*	?	5µM*	-6%	5µM*	?	ELG1 FLuc counter=-13%;FLuc biochem=25%
O=C(CCc1nnc2n(Cc3ccc(Cl)cc3)c(=O)c3ccccc3n12)N1CCN(c2ccccn2)CC1	-5%	-4%	/	2%	0%[9.26 µM]	3.7µM*	6.3µM*	22µM*	?	?	-10%
COc1cc2c(cc1OC)C(C)N(S(=O)(=O)c1ccc(Cl)nc1)CC2 (centres undefined)	-2%	0%	/	1%	0%	11%	/	/	/	/	/
O=c1c2ccccc2oc2ccc(-c3ccc4cc[nH]c4c3)cc12	/	/	/	/	?	?	/	/	/	/	?	ELG1 FLuc counter=94%;FLuc biochem=0.41µM*
O=C(CN(Cc1ccc(Br)cc1)S(=O)(=O)c1ccccc1)NCC1CCCO1 (centres undefined)	-5%	-8%	/	3%	1%	4%	/	/	/	/	/
Cc1cccc(NC(=O)C2CCN(c3ncnc4c3nc3n4CCCCC3)CC2)n1	-6%	5%	/	-2%	-3%[9.26 µM]	1.8µM*	5µM*	?	?	-11%	?	ELG1 FLuc counter=5%;FLuc biochem=-5%
COC(=O)c1ccccc1NC(=O)C1CCN(c2ncnc3c2nc2n3CCCCC2)CC1	-2%	0%	/	6%	-8%	?	11µM*	?	?	1%	-8%	ELG1 FLuc counter=-2%;FLuc biochem=-11%
COc1ccc(OC)c(NC(=O)c2ccc(-c3nc(COc4ccccc4)c(C)o3)cc2)c1	/	/	/	-5%	/	/	/	/	/	/	/
O=C1CC(c2nc3ccccc3n2CCC2CCCCC2)CN1c1ccccc1Cl (centres undefined)	/	/	-17%	-14%	/	/	/	/	/	/	/
CO	/	/	3%	/	/	/	/	/	/	/	/
O=c1[nH]c(=O)n(Cc2ccccc2)c2nc(-c3ccc(Oc4ccc(F)cc4)c([N+](=O)[O-])c3)n(CCO)c12	-4%	-3%	16%	0%	6%	?	/	/	/	/	/
Cn1cnc(Sc2ncnc3nc[nH]c23)c1[N+](=O)[O-]	1%	3%	/	-14%	3%	?	?	?	-1%	-1%	16µM*	ELG1 FLuc counter=0%;FLuc biochem=4%
CC(=O)Oc1ccc(-c2nc(-c3ccccc3)no2)cc1	/	/	/	/	/	/	/	/	/	/	?
CCc1ccc2nc(SCC(=O)Nc3ccccc3N3CCOCC3)c(C#N)cc2c1	-35%	-29%	/	-2%	0%	?	?	7.1µM*	-15%	11µM*	?	ELG1 FLuc counter=4%;FLuc biochem=3%
O=C1NC[C@H](c2ccccc2)OC(=O)[C@H](Cc2ccc(F)cc2)C/C=C\C[C@H]1CC(=O)N(CCO)Cc1ccccc1	/	/	/	/	-14%	1.3µM*	5.6µM*	2.8µM*	?	?	?
CSc1cccc(NC(=O)c2cnn(-c3ccc(F)cc3)c2-n2cccc2)c1	/	/	/	-9%	/	/	/	/	/	/	/
CCCN(CCC)C(=O)CSc1nnc2cc(C)c3ccccc3n12	/	/	/	-2%	/	/	/	/	/	/	/
COc1ccc(N(C)C(=O)c2cn(CC(C)C)c(=O)c3cc(OC)c(OC)cc23)c(OC)c1	1%	-2%	/	1%	0%	1.5µM*	1.8µM*	-17%	?	-1%	?	ELG1 FLuc counter=5%;FLuc biochem=6%
CCOC(=O)c1c(-c2ccc(C)cc2)csc1NC(=O)c1cc(=O)c2cc(Cl)ccc2o1	/	/	/	2%	/	/	/	/	/	/	/
CCN(C[C@H]1N[C@@](CC)(C(=O)OC)[C@H]2C(=O)N(Cc3ccccc3)C(=O)[C@@H]12)C(=O)c1ccc(C(C)(C)C)cc1	/	/	/	/	-11%	3.7µM*	?	7.1µM*	-1%	?	25µM*
CC(=NNC(=O)c1cccs1)c1ccc2c(c1)OCCO2	/	/	/	/	16µM*	?	/	/	/	/	?
COc1ccc(S(=O)(=O)N(C)C[C@H]2Oc3c(NC(=O)C4CCCCC4)cccc3C(=O)N([C@H](C)CO)C[C@@H]2C)cc1	/	/	/	/	1%	-7%	/	/	/	/	/
